Assay outcomes (PubChem BioAssay)
hcDAF12 agonist = H. contortus DAF-12 activation, primary screen | HEK293 hcDAF-12 lit1-tk-luc reporter, luminescence; 0% DMSO, 100% Δ7-dafachronic acid | activation, % at 6.8 µM | 370,000 tested, 1.4% active | AID 652067;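 active = activation above the mean of all tested compounds plus 3 SD, cut at about 5.5% in these data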
DAX1 StAR inh = blocks DAX1 repression of SF-1 activated StAR promoter | inhibition, % at 6.8 µM | 370,000 tested, 1.1% active | HEK293T StAR-luciferase reporter, SF-1/DAX-1 repression relief | AID 652010;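 active = inhibition above the mean over all tested compounds plus 3 SD, cut at about 3.6% in these data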;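 note: higher inhibition means more luminescence from relief of DAX-1 repression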
Wnt act = activators of Wnt/beta-catenin signaling; Wnt/beta-catenin reporter cell assay, activator, plate reader; AID 743398; 300,000 tested, 1.2% active; activation, % at 9.35 µM; in the data active = activation above about 30%, passing the limit was not always enough; inconclusive = no clear call, values can overlap the other calls
ssDAF12 agonist = activators of S. stercoralis DAF-12 nuclear receptor | 370,000 tested, 1% active | HEK293 ssDAF-12/GRIP1 lit1-tk-luc reporter, luminescence; % of 3 µM dafachronic acid response | activation, % at 6.8 µM;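 active = activation above the mean over all tested compounds plus 3 SD, cut at about 0.9% in these data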
hgDAF12 agonist = agonists of H. glycines DAF-12 nuclear receptor | 370,000 tested, 1.8% active | activation, % at 6.8 µM | HEK293 GAL4-hgDAF12 UAS-luciferase reporter, agonist luminescence; normalized to butyrate control;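 active = activation above a cutoff set at the mean of all screened compounds plus 3 SD, cut at about 10% in these data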
esBAF inh = blocks esBAF chromatin remodeling in mouse ES cells; AID 602393; Bmi1-luciferase knock-in reporter, 24 h; 100% = twice the neutral-well signal; reporter increase, % at 12.5 µM; 350,000 tested, 2% active; in the data active = activation above about 40%; inconclusive = no clear call, values can overlap the other calls;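 note: a rise in the Bmi1 reporter signal indicates esBAF inhibition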
hgDAF12 ag = confirmation of H. glycines DAF-12 agonists | HEK293 GAL4-hgDAF12 luciferase reporter, agonist mode; percent of butyrate response | activation, % at 6.8 µM | shares compounds with hgDAF12 agonist | 3,300 tested, 80% active | AID 743050;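 active = mean activation over triplicate wells above the hit cutoff derived from the earlier primary screen, cut at about 11% in these data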
LXR ag 2 = LXR-beta agonism as DAF-12 counter-screen. shares compounds with hgDAF12 agonist. HEK293 Gal4-LXR luciferase reporter, 24 h. activation, % at 6.8 µM. 3,300 tested, under 10 active. AID 743051;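 active = mean activation of the triplicate above a set limit carried over from the primary screen, none filed active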
Target sequence (P55055 whole entry, looked up, the tested form may be a part): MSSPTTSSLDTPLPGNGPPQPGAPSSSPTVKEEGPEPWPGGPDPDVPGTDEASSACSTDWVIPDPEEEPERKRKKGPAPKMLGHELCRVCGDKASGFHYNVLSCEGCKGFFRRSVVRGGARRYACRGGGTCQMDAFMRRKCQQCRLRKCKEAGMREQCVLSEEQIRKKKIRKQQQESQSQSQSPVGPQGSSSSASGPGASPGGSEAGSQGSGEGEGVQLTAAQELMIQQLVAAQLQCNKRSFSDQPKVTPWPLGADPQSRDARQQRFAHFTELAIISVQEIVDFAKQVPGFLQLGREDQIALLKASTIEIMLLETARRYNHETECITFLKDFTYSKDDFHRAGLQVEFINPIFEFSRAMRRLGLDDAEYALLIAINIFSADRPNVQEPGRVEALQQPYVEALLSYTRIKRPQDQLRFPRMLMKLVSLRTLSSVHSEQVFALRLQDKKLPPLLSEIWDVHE
Each line names hits and unclear results; the compound was inactive in the other large screens (follow-up assays come after a bar, where shown). In the library only some 4.2% were active in any assay of this set; here they are far more common.

CO[C@H]1CN(C)C(=O)c2ccc(NC(C)=O)cc2OC[C@@H](C)N(C(=O)CC2CC2)C[C@H]1C	none (no result: hcDAF12 agonist, DAX1 StAR inh, Wnt act, ssDAF12 agonist, hgDAF12 agonist)
C[C@H](CO)N1C[C@H](C)[C@@H](CN(C)CC2CC2)Oc2cc(-c3cncnc3)ccc2S1(=O)=O	none (no result: hcDAF12 agonist, DAX1 StAR inh, Wnt act, ssDAF12 agonist, hgDAF12 agonist)
COc1ccc(-c2cn3nc(SCC(=O)NC4CCCCC4)ccc3n2)cc1	Wnt act inconclusive, hgDAF12 agonist 15 | hgDAF12 ag 15 | LXR ag 2 inactive
CSc1nc(-c2ccc(N(C)C)cc2)c(C#N)c(=O)n1C	hgDAF12 agonist 14 | hgDAF12 ag inactive | LXR ag 2 inactive
Cc1nc(NC(=O)/C=C/c2ccco2)sc1C	hgDAF12 agonist 13 (no result: esBAF inh) | hgDAF12 ag 19 | LXR ag 2 inactive
COC(=O)c1sccc1NC(=O)c1cc(-c2cccc(C)c2)nc2ccccc12	none (no result: Wnt act)
O=C(Nc1cnc2ccccc2c1)C1COc2ccccc2O1 (stereo unspecified)	hgDAF12 agonist 14 (no result: Wnt act) | hgDAF12 ag inactive | LXR ag 2 inactive
Cc1ccc(-c2nnc(CCC(=O)NCC3C4CC5CC(C4)CC3C5)o2)s1 (stereo unspecified)	hgDAF12 agonist 14 (no result: esBAF inh) | hgDAF12 ag inactive | LXR ag 2 inactive
CCCN(C)C[C@H]1OCc2ccccc2-c2ccccc2C(=O)N([C@@H](C)CO)C[C@H]1C	none (no result: hcDAF12 agonist, DAX1 StAR inh, Wnt act, ssDAF12 agonist, hgDAF12 agonist)
CC(=O)CSc1ncnc2c1cnn2-c1ccccc1	Wnt act 42, hgDAF12 agonist 17 | hgDAF12 ag 17 | LXR ag 2 inactive
Cc1ccc(NC(=O)Nc2cnc3ccccc3c2)cc1	DAX1 StAR inh 3.7, Wnt act 39, hgDAF12 agonist 15 | hgDAF12 ag 20 | LXR ag 2 inactive
CCc1cc2cc(C(=O)Nc3ccccc3F)sc2s1	hcDAF12 agonist 6.4, hgDAF12 agonist 15 | hgDAF12 ag 18 | LXR ag 2 inactive
CC(C)NC(=O)c1ccc(NC(=O)CC2SC(N3CCCC3)=NC2=O)cc1 (stereo unspecified)	none
COc1ccc(-c2cc(=O)oc3cc4occ(C)c4cc23)cc1	none
CC(=O)N1c2ccccc2N=C(c2ccc(C(F)(F)F)cc2)C1C(=O)NC(C)C (stereo unspecified)	none (no result: esBAF inh)
O=C(COc1ccccc1Br)Nc1ccc2c(c1)OCCCO2	hgDAF12 agonist 15, esBAF inh 51 | hgDAF12 ag 14 | LXR ag 2 inactive
Cc1ccc(S(=O)(=O)Nc2cccc3c2O[C@@H](CN(C)C(=O)Nc2ccc(F)cc2)[C@@H](C)CN([C@H](C)CO)C3=O)cc1	none (no result: hcDAF12 agonist, DAX1 StAR inh, Wnt act, ssDAF12 agonist, hgDAF12 agonist)
O=C(Cc1c(F)cccc1Cl)Nc1nc2ccccc2s1	none (no result: esBAF inh)
CCc1nc2cc3sc(CC)nc3cc2s1	hgDAF12 agonist 16, esBAF inh 76 | hgDAF12 ag 13 | LXR ag 2 inactive
CC1(C(=O)OCC(=O)c2c[nH]c3ccccc23)CC1(Cl)Cl (stereo unspecified)	ssDAF12 agonist 1.6, hgDAF12 agonist 14, esBAF inh 46 (no result: Wnt act) | hgDAF12 ag 15 | LXR ag 2 inactive
CC(C)N1C(=O)CC(Nc2ccc(N3CCOCC3)cc2)C1=O (stereo unspecified)	none
CCOC(=O)C(Cc1c[nH]c2ccccc12)NC(=O)c1ccccc1Br (stereo unspecified)	hgDAF12 agonist 14, esBAF inh 74 | hgDAF12 ag inactive | LXR ag 2 inactive
Cc1ccccc1-c1cccc2c3c([nH]c12)[C@@H]1C[C@H]2[C@@H](C(=O)N1CC3)[C@H](C)ON2C	none (no result: esBAF inh)
Cc1ccc(C2=NNC3(CCOC(C)(C)C3)S2)cc1 (stereo unspecified)	hcDAF12 agonist 11, DAX1 StAR inh 4.0, ssDAF12 agonist 1.0, hgDAF12 agonist 17 (no result: esBAF inh) | hgDAF12 ag inactive | LXR ag 2 inactive
O=C(O)c1ccc(-c2nc(-c3ccccc3)cs2)cc1	hgDAF12 agonist 13 (no result: esBAF inh) | hgDAF12 ag inactive | LXR ag 2 inactive
COc1ccc(/C=C/C(=O)c2cc(Cl)ccc2O)c(OC)c1	none (no result: esBAF inh)
Cc1ccc(NC(=O)Nc2cc(C)on2)cc1	none (no result: esBAF inh)
c1cn2cc(-c3ccc4c(c3)OCO4)nc2s1	hcDAF12 agonist 6.5, DAX1 StAR inh 4.3, ssDAF12 agonist 1.6, hgDAF12 agonist 16 (no result: Wnt act) | hgDAF12 ag 16 | LXR ag 2 inactive
CC(NC(=O)c1cc2ccccn2n1)c1ccccc1 (stereo unspecified)	none (no result: Wnt act, esBAF inh)
Cc1ccc2nc(-c3ccc(SCC(=O)Nc4ccc5c(c4)OCCO5)nc3)[nH]c2c1	hgDAF12 agonist 20 (no result: Wnt act, esBAF inh) | hgDAF12 ag 21 | LXR ag 2 inactive
O=C(/C=C/c1ccccc1)C1C(=O)c2ccccc2C1=O	hgDAF12 agonist 22 (no result: esBAF inh) | hgDAF12 ag 12 | LXR ag 2 inactive
COc1cccc(C(=O)NCC2CCCN2S(=O)(=O)c2ccccc2)c1 (stereo unspecified)	none
Cc1nc2cc3ccccc3cc2s1	none
Cc1ccc(OCC(=O)N2CCN(c3nnc(-c4ccccc4)c4ccccc34)CC2)cc1	none
CCC(=O)N(C)C[C@@H]1Oc2cc(C#CCC3CCCC3)ccc2S(=O)(=O)N([C@@H](C)CO)C[C@H]1C	none (no result: hcDAF12 agonist, DAX1 StAR inh, Wnt act, ssDAF12 agonist, hgDAF12 agonist)
c1ccc(C2=Nc3ccccc3NC(c3ccccc3)C2)cc1 (stereo unspecified)	hgDAF12 agonist 14 (no result: Wnt act) | hgDAF12 ag 15 | LXR ag 2 inactive
Fc1ccc(N=C2NN=C(c3cc(F)ccc3F)CS2)cc1	hgDAF12 agonist 16 (no result: esBAF inh) | hgDAF12 ag 11 | LXR ag 2 inactive
O=c1[nH]c2ccccc2nc1-c1ccccc1	hgDAF12 agonist 16 (no result: esBAF inh) | hgDAF12 ag inactive | LXR ag 2 inactive
CC(C)NC(=O)N1C[C@@H]2[C@H](c3ccccc31)[C@@H](CO)N2C(=O)c1ccccc1	none (no result: hcDAF12 agonist, DAX1 StAR inh, Wnt act, ssDAF12 agonist, hgDAF12 agonist)
N#C/C(=C(/O)COc1ccccc1)c1nc2ccccc2s1	none
O=c1c2c(nc3cc(-c4ccc(F)cc4)[nH]n13)CCC2	hcDAF12 agonist 6.4, DAX1 StAR inh 4.1, hgDAF12 agonist 15 (no result: esBAF inh) | hgDAF12 ag 17 | LXR ag 2 inactive
O=C(Nc1ccc(-c2cn3ccsc3n2)cc1)C1CCCC1	hgDAF12 agonist 16 (no result: Wnt act) | hgDAF12 ag 18 | LXR ag 2 inactive
C[C@H](CO)N1C[C@H](C)[C@H](CN(C)C(=O)Nc2cccc3ccccc23)Oc2ccc(NC(=O)Nc3ccc4c(c3)OCO4)cc2C1=O	none (no result: hcDAF12 agonist, DAX1 StAR inh, Wnt act, ssDAF12 agonist, hgDAF12 agonist)
Cc1ccc(-c2nc3ccc(Br)cn3c2Cc2cccc(F)c2)cc1	hgDAF12 agonist 21, esBAF inh 51 | hgDAF12 ag 10 | LXR ag 2 inactive
COc1ccc(-c2cnc3c(c2)C(=O)N([C@H](C)CO)C[C@H](C)[C@@H](CN(C)C(=O)Cc2cccnc2)O3)cc1	none (no result: hcDAF12 agonist, DAX1 StAR inh, Wnt act, ssDAF12 agonist, hgDAF12 agonist)
